Laboratory results as given in PubChem BioAssay (NCI).
Compounds without any hit were thinned out: in the full panel of roughly 79,000, 15% have a hit. Values without a mark were called inactive. The source made the active and inactive calls. Cut-off read from the data, not from the text of the source: active = growth inhibition above about 70%; inactive = the rest.

Legend:
[1] = NCI Yeast Anticancer Drug Screen. Data for the rad50 strain (AID 155);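 note: 0% = growth of vehicle-only cultures of the same strain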; conditions: S. cerevisiae rad50 strain growth inhibition, stronger effect = higher value
Outline: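 Growth of the mutant yeast was measured after compound exposure and referenced to vehicle-treated cultures.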

[2] = NCI Yeast Anticancer Drug Screen. Data for the mec2-1 strain (AID 157); conditions: S. cerevisiae mec2-1 strain, stronger effect = higher value
Outline: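 Growth inhibition is read against vehicle-treated controls after compound exposure of the mec2-1 yeast strain, which is defective in DNA damage repair or cell cycle control.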

[3] = NCI Yeast Anticancer Drug Screen. Data for the sgs1 mgt1 strain (AID 161);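 note: 0% = growth of cultures given vehicle only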; conditions: S. cerevisiae sgs1 mgt1 strain, stronger effect = higher value
Outline: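 Percent growth inhibition was derived by comparing compound-exposed mutant yeast with vehicle-exposed cultures. The strain carries alterations in DNA damage repair.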

[4] = NCI Yeast Anticancer Drug Screen. Data for the cln2 rad14 strain (AID 165);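 note: 0% = growth equal to vehicle treated cultures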; conditions: S. cerevisiae cln2 rad14 strain, stronger effect = higher value
Outline: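 Growth inhibition, relative to vehicle-treated controls, is the read-out. The test organism is a yeast strain with defined genetic alterations, cln2 rad14.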

[5] = NCI Yeast Anticancer Drug Screen. Data for the bub3 strain (AID 167); conditions: S. cerevisiae bub3 mutant strain, stronger effect = higher value
Outline: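 Whole-cell yeast assay. The mutant strain was incubated with compounds, and growth inhibition was determined by comparison with vehicle-treated cells.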

[6] = NCI Yeast Anticancer Drug Screen. Data for the mlh1 rad18 strain (AID 175); conditions: S. cerevisiae mlh1 rad18 strain growth inhibition, stronger effect = higher value
Outline: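 Cells of a genetically altered yeast strain, deficient in DNA damage repair, were treated with compound. Their growth was then compared with that of vehicle-treated cultures to give inhibition.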

[7] = at 5.0 µM (retest, dose inferred, filed as 0.5)
[8] = at 50.0 µM (retest, dose inferred, filed as 5.0)

Compound	growth inhibition [1, 7]	growth inhibition [1, 8]	growth inhibition ([1]; at 50.0 µM)	growth inhibition [2, 7]	growth inhibition [2, 8]	growth inhibition ([2]; at 50.0 µM)	growth inhibition [3, 7]	growth inhibition [3, 8]	growth inhibition ([3]; at 50.0 µM)	growth inhibition [4, 7]	growth inhibition [4, 8]	growth inhibition ([4]; at 50.0 µM)	growth inhibition [5, 7]	growth inhibition [5, 8]	growth inhibition ([5]; at 50.0 µM)	growth inhibition [6, 7]	growth inhibition [6, 8]	growth inhibition ([6]; at 50.0 µM)
CC(C)N(C(=O)c1ccc(Cl)c(Cl)c1)C(C)C	-15%	-14%	-0.55%	-14%	4%	10.8%	-1%	0%	15.1%	29%	-26%	13.4%	6%	-25%	9.2%	-12%	0%	-5.65%
CC1(C(Cl)(Cl)Cl)C=CC(O)(C#CC2(O)C=CC(C)(C(Cl)(Cl)Cl)C=C2)C=C1 (configuration not stated)	94% (active)	7%	94.5% (active)	91% (active)	98% (active)	98.2% (active)	81% (active)	-7%	98.3% (active)	87% (active)	97% (active)	95.7% (active)	98% (active)	97% (active)	95.4% (active)	93% (active)	98% (active)	97.8% (active)
O=[N+]([O-])OC1CCCC(O[N+](=O)[O-])c2c1n([O-])c1ccccc1[n+]2=O (configuration not stated)	53%	91% (active)	89.3% (active)	40%	86% (active)	21.2%	58%	94% (active)	82.5% (active)	39%	84% (active)	47.1%	19%	73% (active)	17.5%	53%	94% (active)	84% (active)
CN(C)CC1Cc2ccsc2C1=O (configuration not stated)	0%	85% (active)	99% (active)	5%	75% (active)	99.5% (active)	3%	54%	99.4% (active)	1%	76% (active)	99.5% (active)	0%	88% (active)	99.3% (active)	0%	93% (active)	99.2% (active)
COc1ccc(-c2cscc2N)cc1	-7%	72% (active)	67.5%	-15%	46%	87.2% (active)	-9%	38%	51.9%	-6%	89% (active)	46.1%	-19%	91% (active)	92.2% (active)	-1%	56%	89% (active)
O=C(CCSCCC(=O)NNc1ccccc1)NNc1ccccc1	4%	32%	24.4%	-1%	28%	3.5%	4%	37%	20.4%	6%	23%	23.4%	7%	44%	-14.7%	15%	58%	35.9%
CC(=O)Oc1cc2c(cc1OC(C)=O)OCC(c1ccccc1)C2 (configuration not stated)	2%	45%	69.3%	5%	48%	56.3%	4%	60%	76.5% (active)	3%	20%	35.9%	41%	93% (active)	94.8% (active)	-10%	53%	63.4%
O=C1Sc2sc(=S)sc2SC1c1ccccc1 (configuration not stated)	-4%	87% (active)	40.5%	-1%	91% (active)	36.5%	5%	98% (active)	82.2% (active)	-1%	79% (active)	58.1%	-4%	95% (active)	32.6%	2%	97% (active)	90.5% (active)
O=C1C2(Cl)C(Cl)=C(Cl)C1(Cl)C1(Cl)C(Cl)=C(Cl)C(=O)C21Cl (configuration not stated)	55%	88% (active)	98.2% (active)	45%	92% (active)	54.2%	45%	92% (active)	39.8%	19%	89% (active)	76.4% (active)	21%	92% (active)	28.4%	66%	90% (active)	61.2%
O=C(O/N=C1/CCC/C1=C\c1ccccc1)c1ccccc1	33%	97% (active)	96.5% (active)	46%	99% (active)	98.2% (active)	78% (active)	99% (active)	98.8% (active)	25%	98% (active)	97% (active)	15%	99% (active)	96.3% (active)	57%	98% (active)	98.3% (active)
C[CH2][Sn]([CH2]C)([O]C(=O)c1c(F)cccc1F)[O][Sn]([CH2]C)([CH2]C)[O]C(=O)c1c(F)cccc1F	40%	89% (active)	81.3% (active)	34%	95% (active)	81.8% (active)	36%	95% (active)	83.2% (active)	28%	84% (active)	72.4% (active)	45%	72% (active)	78.5% (active)	44%	93% (active)	78.2% (active)
COc1ccc(NC(=O)CCC(=O)CC(=O)c2ccncc2)cc1	-9%	3%	3.5%	4%	-2%	-8.65%	2%	-9%	-6.25%	-5%	2%	41.2%	-2%	1%	3.25%	-1%	-5%	-14.6%
Cc1ccc2c(ccc(CC(=S)[S-])[n+]2C)c1	10%	41%	58.2%	11%	21%	51.6%	11%	46%	66.3%	10%	37%	47.3%	3%	38%	61.5%	4%	41%	90.2% (active)
CC(=O)c1c(C)n(C)c2c1nnc1ccccc12	53%	81% (active)	92.3% (active)	17%	50%	36.9%	6%	-2%	22%	9%	31%	59.4%	11%	48%	27.1%	19%	56%	68.4%
O=C(NCCCCCNC(=O)C12CC3CC(CC(C3)C1)C2)C12CC3CC(CC(C3)C1)C2	8%	7%	5.9%	5%	-8%	27.8%	7%	7%	-5.15%	-1%	-2%	40.2%	4%	0%	1.75%	3%	12%	4.15%
COc1ccc(C(=O)C(CN2CCCC2)CN2CCCC2)cc1	-1%	75% (active)	47.6%	4%	88% (active)	88.1% (active)	-5%	82% (active)	44%	2%	54%	7.4%	-5%	81% (active)	59.5%	3%	79% (active)	69.3%
Cn1cc(NC(=O)c2cc(NC(=O)CCCCCCCCCCC(=O)Nc3cc(C(=O)Nc4cc(C(=O)NCCC(=N)N)n(C)c4)n(C)c3)cn2C)cc1C(=O)NCCC(=N)N	92% (active)	98% (active)	89.5% (active)	95% (active)	98% (active)	92% (active)	95% (active)	99% (active)	92% (active)	72% (active)	97% (active)	91.4% (active)	96% (active)	98% (active)	91% (active)	92% (active)	97% (active)	90.2% (active)
Cc1c2ccccc2c(C)c2c1ccc1ccccc12	73% (active)	91% (active)	96.8% (active)	93% (active)	91% (active)	97.5% (active)	93% (active)	94% (active)	97.7% (active)	60%	91% (active)	83.4% (active)	81% (active)	93% (active)	94.3% (active)	93% (active)	91% (active)	98.1% (active)
CC(C)(CN1CCCCC1)C(=O)/C=C/c1ccc(Cl)c(Cl)c1	60%	97% (active)	93.3% (active)	27%	98% (active)	94.7% (active)	31%	96% (active)	93.2% (active)	28%	96% (active)	91.8% (active)	47%	96% (active)	92.9% (active)	52%	97% (active)	92.7% (active)
